# Data: PubChem BioAssay AID1835 (Johns Hopkins Ion Channel Center, 2009)
# Screen size: about 2,400 compounds; about 750 (31%) were called active. The list shows a part of the results. Unmarked numbers belong to inactive results.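 The calls were made as follows: active = median signal gain over dofetilide-blocked control wells reaching their mean plus 3 SD, so readout 1 at least 0; inactive = the rest.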
# Target: Voltage-gated inwardly rectifying potassium channel KCNH2 (Homo sapiens) (UniProt Q12809)
# Sequence (Q12809 whole entry, looked up): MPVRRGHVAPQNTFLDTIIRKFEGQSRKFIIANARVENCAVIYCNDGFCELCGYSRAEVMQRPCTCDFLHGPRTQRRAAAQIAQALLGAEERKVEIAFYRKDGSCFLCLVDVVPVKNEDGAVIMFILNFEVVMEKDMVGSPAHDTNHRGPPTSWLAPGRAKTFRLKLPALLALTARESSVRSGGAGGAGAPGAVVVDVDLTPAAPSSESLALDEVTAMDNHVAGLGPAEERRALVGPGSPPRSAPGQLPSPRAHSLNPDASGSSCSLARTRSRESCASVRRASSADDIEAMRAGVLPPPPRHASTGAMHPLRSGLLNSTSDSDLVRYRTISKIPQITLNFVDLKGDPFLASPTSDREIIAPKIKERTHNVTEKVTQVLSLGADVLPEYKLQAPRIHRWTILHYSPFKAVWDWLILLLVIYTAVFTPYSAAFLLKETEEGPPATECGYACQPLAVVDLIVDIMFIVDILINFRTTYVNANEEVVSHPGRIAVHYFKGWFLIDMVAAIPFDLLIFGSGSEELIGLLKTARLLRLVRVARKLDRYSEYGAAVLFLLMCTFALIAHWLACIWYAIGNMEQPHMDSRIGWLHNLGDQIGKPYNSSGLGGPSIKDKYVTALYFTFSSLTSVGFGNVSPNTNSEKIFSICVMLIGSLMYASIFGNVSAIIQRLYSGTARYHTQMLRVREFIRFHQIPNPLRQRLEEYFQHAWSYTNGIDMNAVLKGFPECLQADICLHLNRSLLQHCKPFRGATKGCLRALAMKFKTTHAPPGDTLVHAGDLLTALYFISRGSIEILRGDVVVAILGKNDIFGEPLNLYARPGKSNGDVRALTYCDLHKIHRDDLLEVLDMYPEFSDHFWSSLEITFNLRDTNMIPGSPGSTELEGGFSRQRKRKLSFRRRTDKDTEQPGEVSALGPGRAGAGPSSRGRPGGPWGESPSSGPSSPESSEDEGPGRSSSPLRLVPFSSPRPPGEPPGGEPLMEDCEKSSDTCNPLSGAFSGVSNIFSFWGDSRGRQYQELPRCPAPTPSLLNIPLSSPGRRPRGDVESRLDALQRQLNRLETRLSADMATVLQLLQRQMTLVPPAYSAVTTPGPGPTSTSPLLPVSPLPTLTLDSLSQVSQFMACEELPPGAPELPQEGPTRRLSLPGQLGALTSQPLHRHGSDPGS
# Test: hERG protection against dofetilide inhibition, confirmation, cell-based, thallium flux, duplicate retest, dofetilide IC70 (AID 1835)
# Conditions: hERG cell line, FluxOR thallium flux, dofetilide-blocked; at 10 µM; stronger effect = higher value
row,Structure (SMILES),"activity increase over dofetilide control, less the hit threshold"
1,O=C(O)c1cc(-c2cccc([N+](=O)[O-])c2)n[nH]1,-14%
2,O=C(OCc1ccccc1)C1=NNC2C(=O)N(c3ccc(Br)cc3)C(=O)C12 (configuration not stated),-2%
3,CC12CCC(C(=O)NCc3ccc4c(c3)OCO4)(CC1=O)C2(C)C (configuration not stated),5% (active)
4,CC(C)c1ccc2c(c1)c(SC(C)(C)C)c(CC(C)(C)C(=O)O)n2Cc1ccc(Cl)cc1,-9%
5,O=C(/C=C/c1ccccc1)Nc1ccc(S(=O)(=O)N2CCOCC2)cc1,-10%
6,O=C(CNC1CCCCCC1)Nc1ccccc1N1CCOCC1,-12%
7,CC(C)(C)NC(=O)C(=O)NNC(=O)c1ccccc1,-5%
8,S=c1[nH]nc(-c2ccc(Cl)cc2)n1Cc1ccccc1,-13%
9,O=C(NNC(=O)C12CC3CC(CC(O)(C3)C1)C2)c1ccccc1O,-4%
10,N#Cc1ccc(-c2nc3cc(Cl)ccc3c(=O)n2O)cc1,-4%
11,COc1cccc(N=Nc2ccc(O)c3ncccc23)c1,25% (active)
12,Brc1ccc(-c2csc(N3CCCCCC3)n2)cc1,-3%
13,CCC1=C(OC(=O)N(CC)CC)N2C(=O)OC(=NCC3CC3)[C@]2(C)[C@H]2C1=CC[C@H]1C(=O)N(C)C(=O)[C@H]12,-1%
14,Cc1ccc(C(=O)NNc2cc(N3CCCC3)nc(N3CCCC3)n2)cc1,-6%
15,Cc1ccc(C(=C2C3C=CC2C2C(=O)NC(=O)C32)c2ccc(C)cc2)cc1 (configuration not stated),-15%
16,Cc1cccc(N2CCN(C(=O)Cc3c(C(=O)O)[nH]c4ccc(Cl)cc34)CC2)c1C,-14%
17,Cc1cc(NC(=O)Cn2c(=O)n(Cc3ccccc3)c(=O)c3ccccc32)no1,-7%
18,NS(=O)(=O)c1ccc(Sc2ccc3c(c2)CCC3)nc1,-2%
19,O=C(CSc1ncnc2c1cnn2-c1ccc(Cl)cc1)NCc1ccc2c(c1)OCO2,-2%
20,COc1ccccc1C(=O)Nc1ccc(C(=O)N2CCCC2)cc1,0%
21,COC(=O)c1ccnc(/C=N/O)c1,-13%

row,Structure (SMILES),"activity increase over dofetilide control, less the hit threshold"
1,Cc1ccc(NC(=O)CCC(=O)OCC(F)(F)C(F)F)cc1,-23%
2,Cc1ccc(S(=O)(=O)Nc2c(C)[nH]c(=O)[nH]c2=O)cc1C,-13%
3,COc1ccc(-n2c(O)c(/C=C3\C=Nc4ccccc43)c(=O)[nH]c2=O)cc1,21% (active)
4,c1ccc(-c2ccc(-c3ccncn3)cc2)cc1,-14%
5,Cc1cc(Cl)ccc1OC(C)C(=O)NCCc1ccc2c(c1)OCCO2 (configuration not stated),-16%
6,CC(=O)N(C1=C(N)C(=O)c2ccccc2C1=O)C(C)C,-12%
7,CC(=O)Nc1ccccc1C(=O)C(=O)Nc1ccccc1,-23%
8,COc1ccc2nc(N3CCCCC3)c(/C=C3\SC(=S)NC3=O)cc2c1,3% (active)
9,CN(C(=S)NC(=O)c1ccc(F)cc1)C1CCCCC1,6% (active)
10,CCc1ccc(/C=C/C(=O)c2cc(Br)ccc(=O)c2O)cc1,13% (active)
11,Cc1ccc(-n2ccc(=O)c(C(=O)Nc3ccc(S(=O)(=O)Nc4nccs4)cc3)n2)cc1,-3%
12,COc1ccc2nc(/N=C/c3c(C)[nH]n(-c4ccc(C)cc4C)c3=O)sc2c1,88% (active)
13,CCn1c(SCC(N)=O)nc2sc3c(c2c1=O)CCCC3,3% (active)
14,C=CCn1c(=S)[nH]c2scc(-c3ccc(C)o3)c2c1=O,72% (active)
15,O=C(N1CCOCC1)N1CCC(c2nc(-c3ccc(S(=O)(=O)N4CCOCC4)cc3)no2)CC1,-12%
16,O=[N+]([O-])c1cccc(/C=N/N=C\c2ccccc2)c1,-20%
17,O=C(NC(=S)Nc1cccc(C(F)(F)F)c1)c1csnn1,102% (active)
18,CC(C)N1CC(C(=O)Nc2ccc(Cl)c(Cl)c2)CC1=O (configuration not stated),-8%
19,C/C(=C/CCC(C)[C@H]1CC[C@@]2(C)C3=C(CC[C@]12C)[C@@]1(C)CCC(=O)C(C)(C)[C@@H]1CC3)C(=O)O (some centres not stated),45% (active)
20,COc1ccc(C(=O)CC(=O)C(=O)Nc2ccc(C)c(Cl)c2)cc1,0%
21,COc1ccc(NC(=O)c2ccccc2SC)cc1OC,-18%

row,Structure (SMILES),"activity increase over dofetilide control, less the hit threshold"
1,CC(C)(C)NC(=O)CN(C(=O)CS(=O)CC(=O)Nc1ccc(F)cc1)c1cccc(F)c1 (configuration not stated),-13%
2,CSCC[C@H](NC(=O)Nc1ccc(C)cc1C)C(=O)O,-8%
3,CCC(C)Sc1nc2c([nH]c3ccccc32)c(=O)n1C (configuration not stated),-5%
4,CC1CCC(N2CCN(C(=O)c3ccccc3F)CC2)CC1 (configuration not stated),-6%
5,CC(C)CNC(=S)NC(=O)c1ccc(Cl)cc1,19% (active)
6,CCCNC(=O)N1CCN(S(=O)(=O)c2ccc(C)cc2)CC1,-16%
7,Cc1cc(Cl)c(S(=O)(=O)N2CCSCC2)cc1OCC(=O)NC1CCCCC1,-8%
8,COc1ccc(S(=O)(=O)N(CCc2ccccc2)CC(=O)O)cc1,-12%
9,Cc1occc1C(=O)NNC(=S)NC(=O)COc1ccc(Cl)cc1Cl,100% (active)
10,N#Cc1ccc(-c2nc3ccc(Br)cc3c(=O)n2O)cc1,1% (active)
11,Cc1cc(C)n(-c2nc3sc4c(c3c(=O)[nH]2)CCCC4)n1,-10%
12,Cc1ccc(C)c(Cn2c(O)c(N=NC(=S)Nc3ccccc3F)c3ccccc32)c1,-2%
13,COc1ccc(C(=O)NC(=S)N2CCC(C)CC2)cc1Br,26% (active)
14,Cc1cc(F)ccc1NC(=O)C1CCN(C(=O)Nc2ccccc2)CC1,-17%
15,CCn1c(=S)[nH]c2c(c1=O)C(C)(C)Cc1ccccc1-2,26% (active)
16,O=C(c1ccc(Cl)c(S(=O)(=O)N2CCCC2)c1)N1CCN(c2ccccc2F)CC1,-1%
17,COc1cc(Br)cc(C=Nc2cccc(C(F)(F)F)c2)c1O,-14%
18,CCN(Cc1ccc(OC)c(F)c1)C(=O)C1CCCO1 (configuration not stated),-3%
19,COc1cc(NC(=O)CCCOc2ccc(Cl)cc2Cl)c(C(=O)O)cc1OC,-6%
20,COc1ccc(NC(=S)NC(=O)c2ccc(Br)o2)cc1,13% (active)
